Laboratory results as given in PubChem BioAssay (NCATS).
Records with an inconclusive call do not appear. Values without a mark were called inactive. Activity calls are given as the source filed them. Calls follow the shape of the dose curve; as a rule, active = well fitted inhibition curve with a large enough effect; inconclusive = small, poorly fitted or top-dose-only effect; inactive = no such curve, though single readings can be large or run the other way.

Target: Glutaminase kidney isoform, mitochondrial (Homo sapiens) (UniProt O94925)
Sequence (O94925 whole entry, looked up, canonical isoform): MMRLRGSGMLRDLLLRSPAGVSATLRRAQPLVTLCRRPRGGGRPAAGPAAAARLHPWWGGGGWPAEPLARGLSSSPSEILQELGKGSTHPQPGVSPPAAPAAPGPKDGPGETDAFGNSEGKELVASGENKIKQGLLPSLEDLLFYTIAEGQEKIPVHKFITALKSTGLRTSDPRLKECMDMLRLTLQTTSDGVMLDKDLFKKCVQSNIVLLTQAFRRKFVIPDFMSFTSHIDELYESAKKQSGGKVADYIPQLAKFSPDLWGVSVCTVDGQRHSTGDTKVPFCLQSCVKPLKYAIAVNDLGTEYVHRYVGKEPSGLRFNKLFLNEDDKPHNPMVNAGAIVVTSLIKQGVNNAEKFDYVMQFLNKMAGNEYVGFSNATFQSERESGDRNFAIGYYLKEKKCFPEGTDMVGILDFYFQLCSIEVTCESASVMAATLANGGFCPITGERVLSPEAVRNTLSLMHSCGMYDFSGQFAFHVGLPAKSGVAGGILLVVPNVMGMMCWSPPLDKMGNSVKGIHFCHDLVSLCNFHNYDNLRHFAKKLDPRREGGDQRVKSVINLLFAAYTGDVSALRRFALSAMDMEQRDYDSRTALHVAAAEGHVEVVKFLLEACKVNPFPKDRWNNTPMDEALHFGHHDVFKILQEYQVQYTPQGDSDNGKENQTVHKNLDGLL
Test: qHTS for Inhibitors of Glutaminase (GLS): LOPAC Validation (AID 624146); also: nearly all actives have a fitted effect of over 60% in size;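 as to activity change, negative = inhibition: glutamate product detected by oxidase and peroxidase coupled Amplex red fluorescence gain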
Settings: glutaminase enzyme activity inhibition; series mostly up to 46.1 µM; activity change, negative = inhibition: at the top concentration
Text: Glutaminase (GLS) catalyzes the hydrolysis of glutamine into glutamate and ammonia. It plays a critical role in glutaminolysis, which is an important energy source for proliferating cells. It was shown that c-Myc, an oncogenic transcription factor known to regulate microRNAs and to stimulate cell proliferation, increases glutamine metabolism by stimulating the expression of GLS via direct suppression of miR23a and miR23b.
GLS is also thought to play a pathogenic role on HAD using a human HIV-1 infected macrophage system. […] GLS inhibition limits glutamate release and provides neuroprotection against HIV-1 infected macrophages.
The overall goal of this project is to identify small molecule inhibitors of GLS through quantitative high throughput screening (qHTS) of the MLSMR. A validated potent and selective inhibitor can be used as a tool molecule to further study the pharmacology of its target as well as explore its potential therapeutic application in cancer and inflammatory neurological disorders, such as HIV1-associated dementia (HAD) and multiple sclerosis.
NIH Chemical Genomics Center [NCGC]
NIH Molecular Libraries Probe Centers Network [MLPCN]
Assay Submitter (PI): Barbara S. Slusher, Johns Hopkins University
Three 3 uL of hKGA is dispensed into black well 1536-well plates in 45 mM KH2PO4 (pH 8.2), 0.02% Tween-20. Then 23 nL of compounds are added through pin tool transfer. To this, 1 uL of 1mM L-Glutamine and 1 uL of a solution of L-Glutamateoxidase, HRP, Amplex red are added. Plate is centrifuged for 25 sec before an initial fluorescence read is obtained on the ViewLux, after 30 min of RT incubation, the final read is taken on the ViewLux.
% is scaled to controls: 0 for no effect and ±100 for the full control effect; potency is read from the fitted curve at half-maximal effect.

| SMILES | activity change, negative = inhibition [%] | Potency |
| --- | --- | --- |
| CC(NC(C)(C)C)C(=O)c1cccc(Cl)c1 (stereo not given) | -4.67 | – |
| O=c1[nH]oc2c1CCNC2 | -6.58 | – |
| COc1ccc2c(c1OC)C(=O)O[C@H]2[C@@H]1c2cc3c(cc2CCN1C)OCO3 | -18.5 | – |
| CC(C)N(CCC(C(N)=O)(c1ccccc1)c1ccccn1)C(C)C (stereo not given) | – | inactive |
| O=C(CCCN1CCC2(CC1)C(=O)NCN2c1ccccc1)c1ccc(F)cc1 | -1.05 | – |
| CCCCC/C=C\C/C=C\C/C=C\C/C=C\CCCC(=O)NCC(=O)O | 83.2 | – |
| O=C(O)CCCc1ccc(N(CCCl)CCCl)cc1 | -15.6 | – |
| O=P1(N(CCCl)CCCl)NCCCO1 (stereo not given) | -1.97 | – |
| Cc1ncsc1CCCl | 226 | – |
| C=C(C)[C@H]1CN[C@H](C(=O)O)[C@H]1CC(=O)O | -8.74 | – |
| CC(C)c1cccc(C(C)C)c1O | – | 4.47 µM (active) |
| NCCc1ccc(O)cc1 | -12.5 | – |
| CCC1(c2ccc(N)cc2)CCC(=O)NC1=O (stereo not given) | -16.4 | – |
| CN1C(=O)CCS(=O)(=O)C1c1ccc(Cl)cc1 (stereo not given) | -3.72 | – |
| CC(C)(C)NCC(O)c1ccccc1Cl (stereo not given) | 4.66 | – |
